In experiment [1] the target is Tumor necrosis factor receptor superfamily member 10B (Homo sapiens) (UniProt O14763). The experiment can be described thus: caspase-8 TRAIL sensitization, hit retest, confirmation, cell-based, NB7+caspase-8, with/without TRAIL, luminescence panel (AID 651596). The settings on record: NB7 neuroblastoma + caspase-8, TRAIL sensitization, luminescence viability, with TRAIL, mean of runs, at 10 µM, stronger effect = higher value.

Experiment in experiment [2]: as above
To be noted: NB7 neuroblastoma + caspase-8, without TRAIL, luminescence viability, without TRAIL, mean of runs, at 10 µM.

SMILES strings stand for the structures.

Chain of Tumor necrosis factor receptor superfamily member 10B (Homo sapiens) (O14763 whole entry, looked up): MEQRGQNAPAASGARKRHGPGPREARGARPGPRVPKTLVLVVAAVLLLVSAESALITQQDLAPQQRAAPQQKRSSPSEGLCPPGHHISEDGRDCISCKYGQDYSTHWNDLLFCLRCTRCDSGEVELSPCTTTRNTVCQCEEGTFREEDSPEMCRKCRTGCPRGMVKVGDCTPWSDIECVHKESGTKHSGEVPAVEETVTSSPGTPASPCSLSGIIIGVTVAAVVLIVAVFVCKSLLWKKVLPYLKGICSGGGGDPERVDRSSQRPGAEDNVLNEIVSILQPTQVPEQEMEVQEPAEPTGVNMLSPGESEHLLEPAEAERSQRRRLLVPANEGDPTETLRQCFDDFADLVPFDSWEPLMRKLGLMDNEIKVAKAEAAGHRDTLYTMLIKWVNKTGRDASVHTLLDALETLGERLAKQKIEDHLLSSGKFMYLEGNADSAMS

As for `Cc1c(C(=O)N2CCc3ccccc32)oc2ccccc12`, the activity in experiment [1] stood at 48.2%; in experiment [2], 41%.
For `CCC(C(=O)O/N=C(\N)c1ccccc1)c1ccccc1` (stereo not drawn) the same measures were 81.9% and 81.6%.
The matching figures for `CC(=O)N1CCc2c(sc(NC(=O)c3ccc([N+](=O)[O-])o3)c2C(N)=O)C1`: 51.4% and 90.9%.
For `COc1ccc(/C(N)=N/OC(=O)c2ccc3c(c2)OCO3)cc1OC` the same measures were 94.2% and 95.1%.
With `COc1ccc(/C=C(\C#N)C(=O)OCC(=O)Nc2ccc(-c3nc4ccc(C)cc4s3)cc2)cc1`, the activity in experiment [1] turned out to be 42.9%; in experiment [2] it was 27.9%.
In the case of `COc1ccc(C)c2sc(N(CCCN(C)C)C(=O)c3ccc(S(=O)(=O)N4CCc5ccccc5C4)cc3)nc12`, the activity in experiment [1] was determined as 95.1%; in experiment [2], 99.4%.
For `Cc1nc(NC(=O)c2cc3ccccc3o2)sc1C` the same measures were 80.8% and 79.8%.
The matching figures for `Oc1ccc(-c2cn3cc(C(F)(F)F)ccc3n2)cc1`: 89.1% and 87.5%.
Take `Cc1ccc2nc(-c3sc4nc(C)ccc4c3N)[nH]c2c1`: the activity stood at 23.9% in experiment [1] and 7.22% in experiment [2].
For `Cn1cnc(Sc2ncnc3nc[nH]c23)c1[N+](=O)[O-]` the same measures were 62.5% and 72.5%.
The matching figures for `Clc1ccc(/C=N/Nc2nnc(-c3ncc[nH]3)c3ccccc23)cc1`: 57% and 49.9%.
On to `Cc1ccc(N=Cc2c(C)[nH]n(-c3nc4ccccc4[nH]3)c2=O)cc1`, for which the activity is 88.6% in experiment [1] and 88.8% in experiment [2].
On to `C#CC(=O)N(c1cccc(OC)c1)C(C(=O)NC1CCCC1)c1cccs1` (stereo not drawn), for which the activity was 99.4% in experiment [1] and 99.5% in experiment [2].
For `COc1ccc(-c2cc(=O)c3ccccc3s2)cc1` the same measures were 61.2% and 62%.
The matching figures for `O=C(OCc1cc(=O)oc2cc(O)ccc12)c1cc(S(=O)(=O)N2CCOCC2)ccc1F`: 84.1% and 70.9%.
The matching figures for `Cc1ccc(-c2nnc(NC(=O)c3ccco3)s2)cc1`: 58.6% and 62.7%.
Turning to `Cc1nn(-c2ccccc2)c(C)c1/C=N/NC(=O)c1cc(C23CC4CC(CC(C4)C2)C3)[nH]n1`, the activity in experiment [1] is 74.1%; in experiment [2], 60%.
The matching figures for `CCC1=NN(C(=O)c2cccc(Br)c2)C(O)(c2ccc(Br)cc2)C1` (stereo not drawn): 19.9% and 22.4%.
For `CCC(=O)Nc1cccc(-c2ccc(N3CCCCC3)nn2)c1` the same measures were 85.5% and 84.5%.
The matching figures for `Cc1ccc(-c2nn(-c3ccccc3)cc2NC(=O)CCl)cc1`: 94% and 95%.
For the compound `COc1cccc(-c2noc(-c3ccc4c(c3)OCO4)n2)c1`, the results for the activity in experiment [1] and in experiment [2] were 65.7% and 62.5%, respectively.
The matching figures for `O=c1[nH]c(/C=C/c2ccccc2Cl)nc2ccccc12`: 75.5% and 65.7%.
For `CN(C)c1ccc(/C=N/NC(=O)c2ccccn2)cc1` the same measures were 74.7% and 65.2%.
The matching figures for `Cc1csc(NC(=O)c2ccc(OCC3CCCO3)cc2)n1` (stereo not drawn): 54.9% and 64.9%.
Take `O=C(/C=C/NNC(=O)c1ccccc1)c1ccc([N+](=O)[O-])cc1`: the activity amounted to 21.4% in experiment [1] and 20% in experiment [2].
The matching figures for `O=C(N/N=C/c1cc(O)ccc1[N+](=O)[O-])c1ccc2c(c1)OCCO2`: 91% and 87.7%.
For `CCOC(=O)c1cn2nc(N3CCCCC3)ccc2n1` the same measures were 52.5% and 72.9%.
As to `O=C(Nc1nc2cc3c(cc2s1)OCCO3)c1ccc([N+](=O)[O-])o1`, the activity in experiment [1] was determined as 63.8%; in experiment [2], 84.1%.
Turning to `Clc1ccccc1-c1nnc(-c2ccc3c(c2)OCO3)o1`, the activity in experiment [1] turned out to be 53.9%; in experiment [2], 50.7%.
As for `COCCn1c(C)cc(C(=O)COC(=O)c2n[nH]c3ccccc23)c1C`, the values for the activity in experiment [1] and in experiment [2] were 88.7% and 86.9%, respectively.
The matching figures for `Nc1ccc(-c2cnc(-c3ccc(N)cc3)nc2)cc1`: 74.7% and 71.7%.
`CC(C)(C)c1ccc2c(c1)OC(C(=O)N/N=C\c1ccc[nH]1)CO2` (stereo not drawn): the activity in experiment [1] was 26.6%; in experiment [2], 43.6%.
For `O=C(OCn1ncc(Cl)c(Cl)c1=O)c1ccccc1Cl`, the activity in experiment [1] amounted to 99.1%; in experiment [2] it was 99.3%.
Turning to `C#Cc1cc(N2CCN(C(=O)c3ccoc3)CC2)n2nc(-c3cccc(Cl)c3)cc2n1`, the activity in experiment [1] was determined as 98.4%; in experiment [2] it was 97.3%.
For `CCCCCCCCCCCCCCC[C@@H](O)[C@@H](N)CO` the same measures were 84.5% and 79.7%.
Take `C/C(=N/NC(=O)c1ccccn1)c1ccco1`: the activity was found to be 35.1% in experiment [1] and 41.5% in experiment [2].
The matching figures for `CCOc1ccc(C(=O)Nc2nnc(NC(=S)Nc3ccccc3)s2)cc1`: 59.8% and 61.6%.
The matching figures for `Cc1ccccc1Nc1nc(N)c2ccccc2n1`: 63.9% and 59.8%.
For `CC1Oc2ccccc2C=C1/C=N/NC(=O)c1ccccc1O` (stereo not drawn) the same measures were 46.1% and 44.9%.
Turning to `Oc1cccc(-c2nnc(-c3cccc(O)c3)nn2)c1`, the values for the activity in experiment [1] and in experiment [2] were 89% and 84.2%, respectively.
The matching figures for `COc1ccc(C(C(=O)NC2CCCCC2)N(C(=O)CCl)c2ccc(Cl)cc2)cc1` (stereo not drawn): 98.4% and 98.9%.
On to `O=Nc1c2cc(-c3ccccc3)[nH]nc-2c2ccccc12`, for which the activity in experiment [1] amounted to 78.8%; in experiment [2] it was 78.7%.
For `N/C(Cc1ccc(Cl)c(Cl)c1)=N\OC(=O)c1cccs1` the same measures were 49.6% and 39.5%.
The matching figures for `Cc1cc(C)n(-c2nc(Nc3ccccc3C(F)(F)F)nc(-n3nc(C)cc3C)n2)n1`: 51.8% and 71.9%.

These data come from PubChem BioAssay.
